The text below walks through data of article PMC3795721, “Screening for Protein-DNA Interactions by Automatable DNA-Protein Interaction ELISA”.

AT4G31550, sequence (Q9SV15 228-325): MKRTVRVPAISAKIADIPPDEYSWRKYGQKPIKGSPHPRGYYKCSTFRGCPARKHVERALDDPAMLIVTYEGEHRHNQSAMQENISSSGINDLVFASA

This test concerns the target AT4G31550 (Arabidopsis thaliana, UniProt Q9SV15 228-325). The test is described as follows: DPI-ELISA; DPI-ELISA, streptavidin 384-well plate, 1-2 pmol biotinylated dsDNA per well, crude native E. coli extract, anti-His detection; buffer as in Brand et al. [46],; high values mean tight binding. Particulars: tags: C-terminal His (pET-DEST42); label: 5' biotin on forward strand; dsDNA, one strand shown.
Turning to AAAAAATTAGGACCATCCCCACTAGGAAAA, the binding signal amounted to 0.69 ± 0.0707 absorbance.
Sequence AAAAAACTCCCTCTCCTCTGTCTTCCAAAA gave a binding signal of 0.635 ± 0.106 absorbance.
AAAAAAGCTTTCAACATCTGCGTCCAAAAA yielded a binding signal of 0.42 ± 0.0424 absorbance.
The figure for AAAAAATGGAAAGACCTATACCGGTCAAAA is 1.09 ± 0.17 absorbance; for AAAAAAGGAAAACGAGTTCATCTGGTAAAA it is 0.585 ± 0.134 absorbance; for AAAAAAAACTGTCGCCCCCGGCTGGCAAAA it is 0.545 ± 0.12 absorbance.
For the sequence AAAAAAGTGCACGACCCATTTATATAAAAA, the binding signal came out at 0.5 ± 0.099 absorbance.
As for AAAAAACCCGGTTGGAGAAAATAATTAAAA, the binding signal was 0.55 ± 0.127 absorbance.
AAAAAAGTCGTTACACGTATGCGTGCAAAA: the binding signal is 1.5 ± 0.0566 absorbance.
The sequence AAAAAACGTGCGCGTGCATGTCATCGAAAA returned a binding signal of 0.665 ± 0.0919 absorbance.
For the sequence AAAAAAAATCTTAGCTCTATCTCATCAAAA, the binding signal is 0.68 ± 0.113 absorbance.
Regarding AAAAAAAGGGTCCGGTGCATACATGTAAAA, the binding signal is 0.57 ± 0.156 absorbance.
As for AAAAAATGAATCAATTTTTGGGCTTTAAAA, the figure is 0.52 ± 0.113 absorbance.
On to AAAAAACGGAAGATCGTGACTGCTAGAAAA, for which the binding signal was 0.715 ± 0.0354 absorbance.
Consider AAAAAACCCTAACGAATGCTTTTCGGAAAA, for which the binding signal stood at 0.66 ± 0.0849 absorbance.
In turn, AAAAAAGCCTTTACCCTTGTTCCTCTAAAA yielded a binding signal of 0.69 ± 0.17 absorbance.
With AAAAAAACACCTGTATAGCATGGACGAAAA, the binding signal was found to be 0.73 ± 0.0707 absorbance.
Take AAAAAACTCGACATAGAATGCGGAAAAAAA: the binding signal was 0.655 ± 0.106 absorbance.
With AAAAAATTACTATTACACACTTGGGGAAAA, the binding signal is 0.6 ± 0.127 absorbance.
AAAAAATTCCCAGCGTATCCGACCCGAAAA registered a binding signal of 0.535 ± 0.0778 absorbance.
The sequence AAAAAATTACTTCTCCCTTCCTTTGCAAAA had a binding signal of 0.605 ± 0.163 absorbance.
As for AAAAAATAGACCCTGACCCACCATTGAAAA, the figure is 0.71 ± 0.113 absorbance; as for AAAAAAAGTCTGCGGCTGCAGGGCGGAAAA, 1.91 ± 0.368 absorbance.
Sequence AAAAAAATTCGCAACCCTCACGTTCGAAAA had a binding signal of 0.67 ± 0.0566 absorbance.
As for AAAAAACATGTCGCACCTGTACTAACAAAA, the figure is 0.66 ± 0.127 absorbance; as for AAAAAATTTGTTCGGGCTCATAACTGAAAA, 0.595 ± 0.148 absorbance; as for AAAAAACATTCCTAGTTCATGTTACTAAAA, 0.665 ± 0.134 absorbance.
As for AAAAAATATCATTGTTACCGTTGCTAAAAA, the figure is 0.465 ± 0.12 absorbance; as for AAAAAAAATACTGCGCACTTGCACTCAAAA, 0.6 ± 0.127 absorbance.
Turning to AAAAAAACTCTCCGGGTACAATTGCAAAAA, the binding signal worked out at 0.605 ± 0.205 absorbance.
For AAAAAACGCTCCGTTTTTGCAATGCGAAAA, the binding signal stood at 0.61 ± 0.0707 absorbance.
As for AAAAAAGCCATCATGGTTAGTGTACAAAAA, the figure is 0.665 ± 0.148 absorbance.
In turn, AAAAAACACTGCACTATTGGGAGTTCAAAA had a binding signal of 0.615 ± 0.177 absorbance.
The figure for AAAAAAAGTTTGACCTTGGCGTTCGTAAAA is 3.5 ± 0.148 absorbance; for AAAAAATATTCGCCGGTAGCCACGCTAAAA it is 0.565 ± 0.12 absorbance; for AAAAAAGGCCACGGTAACCCCTTTTGAAAA it is 0.695 ± 0.12 absorbance.
In turn, AAAAAAGTGTTTGTGCTTCTCTCTGTAAAA displayed a binding signal of 0.58 ± 0.0707 absorbance.
The figure for AAAAAATCAGTCTGAGACTTACAACTAAAA is 0.84 ± 0.283 absorbance.
